Measured values: the supplement of paper PMC9135407
Where “and” joins values, the source holds several entries; their conditions need not be identical. Identical values can stand only once. Screen size: about 5,800 compounds; about 620 (11%) showed activity.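 How the source made its calls: active = score above a cut-off or among the top three wells of a plate; in these data no inactive exceeds 0.85.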 Many of the other results were omitted from the sample, so actives are more common in it than they were.

Test system: primary human hepatic stellate cells (donor 1)
Assay: scaled lipid accumulation score (0 = DMSO-like, 1 = nortriptyline-like); higher = stronger HSC inactivation (lipid re-accumulation), active = hit call of the paper
Settings: 48 h
Procedure: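 Primary lipid accumulation screen in primary human hepatic stellate cell myofibroblasts (donor 1, passage 8) in 384-well plates. 100 nL of library compound was pin-transferred into 30 µL medium in duplicate, and cells were treated for 48 h. The 'Scaled' score combines distance from plate baseline, toxicity and reproducibility penalties, and is normalised to nortriptyline (positive) and DMSO (negative) controls on each plate. A hit is defined as scaled >0.85 or among the top 3 wells per plate.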

[1] = library stock concentration: 10 mM
[2] = library stock concentration: 400 uM
[3] = library stock concentration: 2 mM
[4] = library stock concentration: 80 uM
[5] = library stock concentration: 3.33 mM
[6] = library stock concentration: 1 mM

Compound: CC(=O)NC(C(=O)O)c1ccccc1 (stereo not drawn)
- scaled lipid accumulation score [1]: ≤ 0 (inactive)

Compound: CC(C)C(=O)Nc1ncc(-c2cc(C(F)F)nn2-c2c(Cl)cccc2Cl)s1
- scaled lipid accumulation score [1]: 1.1 (active)

Compound: CC(=O)Nc1ccc([C@H](C)C(=O)Nc2ncc(C(C)C)s2)cc1
- scaled lipid accumulation score [2]: ≤ -0.005 (inactive)
- scaled lipid accumulation score [3]: 0.175 (inactive)
- scaled lipid accumulation score [1]: 0.348 (inactive)

Compound: CC(C)(C)c1cc(NC(=O)Nc2ccc(-c3cn4c(n3)sc3cc(OCCN5CCOCC5)ccc34)cc2)no1
- scaled lipid accumulation score [4]: ≤ 0 (inactive)
- scaled lipid accumulation score [2]: ≤ 0 (inactive)
- scaled lipid accumulation score [3]: 0.142 (inactive)
- scaled lipid accumulation score [1]: 0.292 (inactive)

Compound: CC(C)(C)c1cc(NC(=O)Nc2ccc(-c3cn4c(n3)sc3cc(OCCN5CCOCC5)ccc34)cc2)no1 [Quizartinib  (AC220) (0.4 mM)]
- scaled lipid accumulation score [2]: ≤ -0.005 (inactive)

Compound: CC(C)(C)c1cc(NC(=O)Nc2ccc(-c3cn4c(n3)sc3cc(OCCN5CCOCC5)ccc34)cc2)no1 [Quizartinib  (AC220) (10 mM)]
- scaled lipid accumulation score [1]: 1.7 (active)

Compound: Cc1ccc(-n2nc(C(C)(C)C)cc2NC(=O)Nc2ccc(OCCN3CCOCC3)c3ccccc23)cc1
- scaled lipid accumulation score [4]: ≤ -0.009 (inactive)
- scaled lipid accumulation score [2]: ≤ -0.009 (inactive)
- scaled lipid accumulation score [3]: 0.044 (inactive)
- scaled lipid accumulation score [1]: ≤ -0.009 (inactive)

Compound: Cc1ccc(-n2nc(C(C)(C)C)cc2NC(=O)Nc2ccc(OCCN3CCOCC3)c3ccccc23)cc1 [BIRB 796 (Doramapimod)]
- scaled lipid accumulation score [5]: 0.017 (inactive)
- scaled lipid accumulation score [1]: ≤ 0 (inactive)

Compound: CC(C)(C)c1cc(NC(=O)Nc2ccc(-c3cn4c(n3)sc3cc(OCCN5CCOCC5)ccc34)cc2)no1 [Quizartinib (AC220)] [listing 1 of 2 here]
- scaled lipid accumulation score [1]: 1.15 (active)

Compound: CC(C)(C)c1cc(NC(=O)Nc2ccc(-c3cn4c(n3)sc3cc(OCCN5CCOCC5)ccc34)cc2)no1 [Quizartinib (AC220)] [listing 2 of 2 here]
- scaled lipid accumulation score [5]: 0.288 (inactive)

Compound: O=C(Cc1ccc(-c2ccc(OCCN3CCOCC3)cc2)cn1)NCc1ccccc1
- scaled lipid accumulation score [4]: 0.076 (inactive)
- scaled lipid accumulation score [2]: 0.268 (inactive)
- scaled lipid accumulation score [3]: 0.077 (inactive)
- scaled lipid accumulation score [5]: 0.093 (inactive)
- scaled lipid accumulation score [1]: 0.076 (inactive) and 0.499 (inactive)

Compound: CC(C)(C)c1cc(NC(=O)Nc2ccc(-c3cn4c(n3)sc3cc(OCCN5CCOCC5)ccc34)cc2)no1 [Quizartinib  (AC220) (2 mM)]
- scaled lipid accumulation score [3]: 1.02 (active)

Compound: C=C1CCC(O)C/C1=C\C=C1\CCCC2(C)C1CCC2C(C)CCC(O)C(C)(C)O (stereo not drawn) [24,25-Dihydroxyvitamin D3]
- scaled lipid accumulation score [6]: 0.016 (inactive)

Compound: O=C(O)CCC/C=C\C[C@H]1C(=O)C[C@@H](O)[C@@H]1/C=C/[C@@H](O)COc1ccccc1 [16-phenoxy tetranor Prostaglandin E2]
- scaled lipid accumulation score [6]: ≤ 0 (inactive)

Compound: CCCCCCCCCCCCCCCCCCCCCCCC(=O)NCCS(=O)(=O)O [N-Lignoceroyl Taurine]
- scaled lipid accumulation score [6]: 0.009 (inactive)
